Here are results for 37 compounds from publication PMC5540273 (PLoS ONE, 2017).

Each structure is given as a SMILES string.
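Note: KINOMEscan kinase panel screen.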

For one experiment, the system named is MLK2. To be noted: concentration: 1 μM,replicates: in singlicate; n = 1.
As to `C[C@@H](Oc1cc(-n2cnc3cc(-c4ccncc4)ccc32)sc1C(N)=O)c1ccccc1Cl` [GSK479719], the “%Inh” value is given as 0%.
The same measure, in the same setting: the same measure for `COc1cc2c(Nc3ccc(NC(=O)c4ccccc4)cc3)ncnc2cc1OCCCN1CCOCC1` [GSK301329]: 0%; for `Cc1cccc(-c2nc(Nc3ccncc3)c3sccc3n2)n1` [GW869641]: 34%; for `Cl.Cl.NC[C@H](CC1CCCCC1)NC(=O)c1ccc(-c2ccnc3[nH]ccc23)s1` [GSK1581428]: 0%.
For the compound `Cc1ccc(Nc2ccnc(Nc3ccc4c(c3)CS(=O)(=O)C4)n2)cc1O.Cl` [GW579362], the “%Inh” value worked out at 100%.
On to `CCOC(=O)N1CCC(n2cnc(-c3ccc(F)cc3)c2-c2ccnc(N)n2)CC1` [SB-219952], for which the “%Inh” value is 0%.
On the same count and under the same terms, as for `CS(=O)(=O)c1cccc(CNc2nc(Nc3ccc4c(c3)[C@@H]3C[C@@H]4CNC3=O)ncc2C(F)(F)F)c1`, the figure is 84%; as for `O=C(Nc1ccc(Oc2ccc3nc(NC(=O)C4CC4)cn3n2)c(F)c1)c1cccn(-c2ccccc2)c1=O`, 32%; as for `Cc1ccc(C(=O)Nc2ccc(Oc3ccc4nc(NC(=O)C5CC5)cn4c3)c(F)c2)c(=O)n1-c1ccccc1`, 92.4%.
As to `CCN1CCN(CCCC(=O)Nc2n[nH]c3nc(-c4ccc(O)cc4)c(Br)cc23)CC1` [SB-731579], the “%Inh” value is given as 0%.
On the same count and under the same terms, the same measure for `COC(=O)c1cccc(NC(=O)NC2CCN(c3ccnc(Nc4cc(OC)c(OC)c(OC)c4)n3)C2)c1` (centres unmarked) [GSK1379767]: 0%.
Take `Cn1cc(-c2cccc3c(N)c(C(N)=O)nnc23)cn1`: the “%Inh” value stood at 2%.
As to `Cn1ccc2ncnc(Oc3ccc(NC(=O)Nc4cccc(C(F)(F)F)c4)c(F)c3)c21`, the “%Inh” value worked out at 0%.
The same measure, in the same setting: the same measure for `COc1cc(Nc2nccc(N3CCC(NC(=O)c4cccc(C#N)c4)C3)n2)cc(OC)c1OC` (centres unmarked) [GSK1379751]: 34%.
On to `c1ccc(Oc2ccc(Nc3ccnc4ccc(-c5ccccn5)cc34)cc2)cc1` [GW407034], for which the “%Inh” value was determined as 3%.
Regarding `C[C@@H](Oc1cc(-n2cnc3cc(-c4cnn(C)c4)ccc32)sc1C(N)=O)c1ccccc1Cl` [GSK580432], the “%Inh” value came to 49%.
Regarding `FC(F)(F)c1cc(Br)cc(Nc2nccc(-c3cnn4ncccc34)n2)c1` [GW810578], the “%Inh” value is given as 17%.
As for `COc1cccc(CNC(=O)NC2CCN(c3ccnc(Nc4cc(OC)c(OC)c(OC)c4)n3)C2)c1` (centres unmarked) [GSK1379765], the “%Inh” value was found to be 26%.
Take `Cc1n[nH]c2cc(Nc3ccnc(Nc4cccc(CN5CCOCC5)c4)n3)ccc12` [GW682569]: the “%Inh” value is given as 38%.
In the case of `O=C(NCC1CC1)c1ccc(-c2cc(C(=O)NC3CC3)ccc2F)cc1` [GW810445], the “%Inh” value amounted to 0%.
The same measure, in the same setting: as for `Cc1nnc(-c2ccc3occ(-c4ccc(S(C)=O)cc4)c3n2)o1` (centres unmarked), the figure is 0%; as for `COC(=O)c1cccc(NC(=O)NC2CCN(c3ccnc(NCc4ccc(F)cc4)n3)CC2)c1` [GSK1379860], 0%.
For `Cc1cccc2c(-c3ccncc3)c(-c3ccc(F)cc3)nn12.Cl` [GW461487], the “%Inh” value amounted to 0%.
Consider `O=C(Nc1n[nH]c2cc(-c3ccco3)ccc12)C1CC1` [SB-737447], for which the “%Inh” value is on record as 34%.
For the compound `CN(c1ccccc1CNc1nc(Nc2ccc3c(c2)CC(=O)N3)ncc1C(F)(F)F)S(C)(=O)=O`, the “%Inh” value stood at 77%.
`CC(=O)Nc1nc2cnc(Nc3cc(NC(=O)c4cccc(CC(C)(C)C#N)c4)ccc3C)nc2s1`: the “%Inh” value came out at 14%.
Still for that read-out and setting: the same measure for `COc1ccc(Nc2nccc(N3CCC(NC(=O)c4cccc(C#N)c4)C3)n2)cc1` (centres unmarked) [GSK1379730]: 0%; for `CS(=O)c1ccc(-c2coc3ccc(-c4n[nH]c(=O)o4)cc23)cc1` (centres unmarked): 6%; for `CS(=O)(=O)Nc1ccc(-c2ccnc3[nH]ccc23)cc1` [GSK993273]: 33%.
Still for that read-out and setting: the same measure for `Cn1ccc2ncnc(Oc3ccc(NC(=O)Nc4cnn(C(C)(C)C)c4)c(Cl)c3)c21`: 26%; for `Cl.c1ccc(Oc2ccc(Nc3ccnc4cc(-c5ccc(CN6CCNCC6)o5)ccc34)cc2)nc1` [GW567142]: 0%.
Consider `CSc1nccc(-c2c(-c3ccc(F)cc3)ncn2CCCN2CCOCC2)n1.Cl` [SB-217146], for which the “%Inh” value amounted to 28%.
On the same count and under the same terms, as for `C[C@@H](Oc1cc(-n2cnc3ccc(-c4ccncc4)cc32)sc1C(N)=O)c1ccccc1Cl` [GSK483724], the figure is 23%; as for `Nc1nccc(-c2ccc3c(N)n[nH]c3c2)n1` [GSK1034945], 0%.
On the same count and under the same terms, the same measure for `CC(C(=O)NC1CCN(c2ccnc(Nc3ccc(F)cc3)n2)C1)c1ccc(Cl)cc1` (centres unmarked) [GSK1379713]: 12%; for `C[C@@H]1CCN(C(=O)N2CCCC2)C[C@@H]1N(C)c1ncnc2[nH]ccc12`: 33%; for `NC(=O)c1ccc(-c2cc3ncnc(SCC(=O)O)c3s2)cc1`: 0%.

Another experiment relates to MLK3. To be noted: concentration: 1 μM,replicates: in singlicate; n = 1.
For `C[C@@H](Oc1cc(-n2cnc3cc(-c4ccncc4)ccc32)sc1C(N)=O)c1ccccc1Cl` [GSK479719], the “%Inh” value was found to be 24%.
In the case of `COc1cc2c(Nc3ccc(NC(=O)c4ccccc4)cc3)ncnc2cc1OCCCN1CCOCC1` [GSK301329], the “%Inh” value was 13%.
For `Cc1cccc(-c2nc(Nc3ccncc3)c3sccc3n2)n1` [GW869641], the “%Inh” value amounted to 19%.
The same measure, in the same setting: the same measure for `Cl.Cl.NC[C@H](CC1CCCCC1)NC(=O)c1ccc(-c2ccnc3[nH]ccc23)s1` [GSK1581428]: 0%; for `Cc1ccc(Nc2ccnc(Nc3ccc4c(c3)CS(=O)(=O)C4)n2)cc1O.Cl` [GW579362]: 89%; for `CCOC(=O)N1CCC(n2cnc(-c3ccc(F)cc3)c2-c2ccnc(N)n2)CC1` [SB-219952]: 27%.
The same measure, in the same setting: the same measure for `CS(=O)(=O)c1cccc(CNc2nc(Nc3ccc4c(c3)[C@@H]3C[C@@H]4CNC3=O)ncc2C(F)(F)F)c1`: 98.1%; for `O=C(Nc1ccc(Oc2ccc3nc(NC(=O)C4CC4)cn3n2)c(F)c1)c1cccn(-c2ccccc2)c1=O`: 10%; for `Cc1ccc(C(=O)Nc2ccc(Oc3ccc4nc(NC(=O)C5CC5)cn4c3)c(F)c2)c(=O)n1-c1ccccc1`: 13%.
Still for that read-out and setting: the same measure for `CCN1CCN(CCCC(=O)Nc2n[nH]c3nc(-c4ccc(O)cc4)c(Br)cc23)CC1` [SB-731579]: 0%; for `COC(=O)c1cccc(NC(=O)NC2CCN(c3ccnc(Nc4cc(OC)c(OC)c(OC)c4)n3)C2)c1` (centres unmarked) [GSK1379767]: 34%.
As to `Cn1cc(-c2cccc3c(N)c(C(N)=O)nnc23)cn1`, the “%Inh” value came to 2%.
On the same count and under the same terms, the same measure for `Cn1ccc2ncnc(Oc3ccc(NC(=O)Nc4cccc(C(F)(F)F)c4)c(F)c3)c21`: 32%; for `COc1cc(Nc2nccc(N3CCC(NC(=O)c4cccc(C#N)c4)C3)n2)cc(OC)c1OC` (centres unmarked) [GSK1379751]: 25%; for `c1ccc(Oc2ccc(Nc3ccnc4ccc(-c5ccccn5)cc34)cc2)cc1` [GW407034]: 5%.
With `C[C@@H](Oc1cc(-n2cnc3cc(-c4cnn(C)c4)ccc32)sc1C(N)=O)c1ccccc1Cl` [GSK580432], the “%Inh” value is 80%.
Consider `FC(F)(F)c1cc(Br)cc(Nc2nccc(-c3cnn4ncccc34)n2)c1` [GW810578], for which the “%Inh” value is listed as 11%.
Still for that read-out and setting: as for `COc1cccc(CNC(=O)NC2CCN(c3ccnc(Nc4cc(OC)c(OC)c(OC)c4)n3)C2)c1` (centres unmarked) [GSK1379765], the figure is 41%; as for `Cc1n[nH]c2cc(Nc3ccnc(Nc4cccc(CN5CCOCC5)c4)n3)ccc12` [GW682569], 58%; as for `O=C(NCC1CC1)c1ccc(-c2cc(C(=O)NC3CC3)ccc2F)cc1` [GW810445], 0%.
For the compound `Cc1nnc(-c2ccc3occ(-c4ccc(S(C)=O)cc4)c3n2)o1` (centres unmarked), the “%Inh” value was found to be 0%.
Still for that read-out and setting: the same measure for `COC(=O)c1cccc(NC(=O)NC2CCN(c3ccnc(NCc4ccc(F)cc4)n3)CC2)c1` [GSK1379860]: 0%.
Turning to `Cc1cccc2c(-c3ccncc3)c(-c3ccc(F)cc3)nn12.Cl` [GW461487], the “%Inh” value came out at 0%.
Turning to `O=C(Nc1n[nH]c2cc(-c3ccco3)ccc12)C1CC1` [SB-737447], the “%Inh” value is reported as 0%.
Same read-out and setting: the same measure for `CN(c1ccccc1CNc1nc(Nc2ccc3c(c2)CC(=O)N3)ncc1C(F)(F)F)S(C)(=O)=O`: 92.9%; for `CC(=O)Nc1nc2cnc(Nc3cc(NC(=O)c4cccc(CC(C)(C)C#N)c4)ccc3C)nc2s1`: 5%.
Still for that read-out and setting: as for `COc1ccc(Nc2nccc(N3CCC(NC(=O)c4cccc(C#N)c4)C3)n2)cc1` (centres unmarked) [GSK1379730], the figure is 22%; as for `CS(=O)c1ccc(-c2coc3ccc(-c4n[nH]c(=O)o4)cc23)cc1` (centres unmarked), 0%.
Still for that read-out and setting: the same measure for `CS(=O)(=O)Nc1ccc(-c2ccnc3[nH]ccc23)cc1` [GSK993273]: 10%.
`Cn1ccc2ncnc(Oc3ccc(NC(=O)Nc4cnn(C(C)(C)C)c4)c(Cl)c3)c21`: the “%Inh” value is reported as 0%.
The same measure, in the same setting: as for `Cl.c1ccc(Oc2ccc(Nc3ccnc4cc(-c5ccc(CN6CCNCC6)o5)ccc34)cc2)nc1` [GW567142], the figure is 0%.
With `CSc1nccc(-c2c(-c3ccc(F)cc3)ncn2CCCN2CCOCC2)n1.Cl` [SB-217146], the “%Inh” value turned out to be 0%.
On the same count and under the same terms, as for `C[C@@H](Oc1cc(-n2cnc3ccc(-c4ccncc4)cc32)sc1C(N)=O)c1ccccc1Cl` [GSK483724], the figure is 31%.
Same read-out and setting: as for `Nc1nccc(-c2ccc3c(N)n[nH]c3c2)n1` [GSK1034945], the figure is 0%; as for `CC(C(=O)NC1CCN(c2ccnc(Nc3ccc(F)cc3)n2)C1)c1ccc(Cl)cc1` (centres unmarked) [GSK1379713], 0%; as for `C[C@@H]1CCN(C(=O)N2CCCC2)C[C@@H]1N(C)c1ncnc2[nH]ccc12`, 67%.
For `NC(=O)c1ccc(-c2cc3ncnc(SCC(=O)O)c3s2)cc1`, the “%Inh” value amounted to 0%.
